In all, about 2,100 compounds went through this assay and about 770 (37%) were called active. The list shows a part of the results. A number with no mark means an inactive call.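 How the source made its calls: active means by-eye trace score of 1 for enhancers or -1 for inhibitors, so actives lie on both sides (some results past the limit were not filed as active); inactive means score 0, or 3 fluorescent, or 4 baseline rise.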

This experiment deals with G protein-activated inward rectifier potassium channel 2 (Homo sapiens) + G protein-activated inward rectifier potassium channel 1 (Homo sapiens) (UniProt P48051+P48549). Nature of the experiment: GIRK1/2 thallium flux modulators, retest, confirmation, cell-based, HEK293 rmGlu8/hGIRK1/2, FluoZin-2 (AID 623911). Particulars: HEK293 rmGlu8/hGIRK1/2, thallium flux FluoZin-2; actives lie on both sides; glutamate co-added at its EC20 level.
Sequence of G protein-activated inward rectifier potassium channel 2 (Homo sapiens) + G protein-activated inward rectifier potassium channel 1 (Homo sapiens) (P48051 whole entry, looked up): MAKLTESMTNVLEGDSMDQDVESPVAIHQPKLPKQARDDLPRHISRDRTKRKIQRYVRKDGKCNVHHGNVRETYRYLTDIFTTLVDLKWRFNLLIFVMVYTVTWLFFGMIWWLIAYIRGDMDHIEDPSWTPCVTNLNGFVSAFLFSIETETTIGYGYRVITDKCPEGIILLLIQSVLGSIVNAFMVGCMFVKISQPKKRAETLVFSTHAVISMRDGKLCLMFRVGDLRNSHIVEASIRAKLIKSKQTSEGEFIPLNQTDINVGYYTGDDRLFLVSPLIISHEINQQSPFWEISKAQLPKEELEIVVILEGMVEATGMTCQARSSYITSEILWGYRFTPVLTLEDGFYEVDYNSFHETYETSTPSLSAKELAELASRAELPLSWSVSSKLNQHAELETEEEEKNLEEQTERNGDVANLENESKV
Sequence of G protein-activated inward rectifier potassium channel 2 (Homo sapiens) + G protein-activated inward rectifier potassium channel 1 (Homo sapiens) (P48549 whole entry, looked up): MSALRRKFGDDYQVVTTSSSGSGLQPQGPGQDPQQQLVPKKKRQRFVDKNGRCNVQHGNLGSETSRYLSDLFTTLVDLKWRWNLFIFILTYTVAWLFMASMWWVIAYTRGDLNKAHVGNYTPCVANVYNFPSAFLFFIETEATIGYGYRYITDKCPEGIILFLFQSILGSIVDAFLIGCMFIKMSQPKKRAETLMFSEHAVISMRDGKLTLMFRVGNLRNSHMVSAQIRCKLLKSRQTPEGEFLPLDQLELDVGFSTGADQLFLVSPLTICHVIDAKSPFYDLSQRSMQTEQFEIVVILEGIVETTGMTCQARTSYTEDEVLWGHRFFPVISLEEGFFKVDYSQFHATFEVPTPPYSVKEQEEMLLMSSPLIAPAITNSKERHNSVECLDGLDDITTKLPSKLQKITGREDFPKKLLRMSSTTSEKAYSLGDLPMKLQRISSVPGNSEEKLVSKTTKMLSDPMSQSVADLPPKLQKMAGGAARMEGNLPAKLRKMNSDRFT
On to `O=C(NNS(=O)(=O)c1cc(Cl)cc(Cl)c1)c1sccc1-n1cccc1`, for which the manual score was 1 (active).

Turning to `CCc1ccccc1N(C)C(=O)CCc1nc(-c2ccc(C)cc2)no1`, the manual score is -1 (active).

With `CCS(=O)(=O)Nc1ccc(-c2nnc(SCC(=O)c3ccc(NC(C)=O)c(OC)c3)o2)cc1`, the manual score was 0.

Consider `CCCc1cc(-c2n[nH]c(=S)n2CC(C)C)cs1`, for which the manual score is 0.

Take `Cc1ccc(NC(=S)c2nc3ccccc3[nH]2)c(C)c1`: the manual score was 1 (active).

As for `O=C(NC(=S)Nc1cc([N+](=O)[O-])ccc1Cl)c1ccccc1`, the manual score is 0.

In the case of `O=C(N/N=C1/C(=O)c2cccc3cccc1c23)c1ccc(Cl)cc1`, the manual score was 1 (active).

On to `CC(C)Oc1ccc(C2CC(=O)N(c3ccccc3)C2=O)cc1` (centres undefined), for which the manual score is 0.

Regarding `CCNc1nnc(-c2ccc(C)cc2)o1`, the manual score is -0.5.

`CCCCNC(=S)NC(=O)c1ccc([N+](=O)[O-])cc1`: the manual score is 1 (active).

In the case of `COc1ccccc1OCC(=O)Nc1sc2c(c1C(=O)NCC1CCCO1)CCC2` (centres undefined), the manual score is 0.

Regarding `CCN1CCCC1CNC(=O)C1CCN(Cc2nc(-c3cccc(Br)c3)oc2C)CC1` (centres undefined), the manual score is -1 (active).

Regarding `Cc1ccc(-c2c(C)sc(NC(=O)C3C4CCC(O4)C3C(=O)O)c2C(=O)OC(C)C)cc1` (centres undefined), the manual score is 0.

For the compound `COC(=O)CSC1=NS(=O)(=O)c2ccccc21`, the manual score was -1 (active).

Take `Oc1cccc(NC(=S)Nc2ccc(SC(F)F)cc2)c1`: the manual score is 1 (active).

`COC(=O)c1c(NS(=O)(=O)c2ccc(C)cc2)sc2c1CCC(C)C2` (centres undefined): the manual score is 0.

As for `COc1cccc(-c2nnc(Nc3nc4c(F)cccc4s3)o2)c1`, the manual score is 1 (active).

Turning to `CC1CCc2c(sc(NS(=O)(=O)c3ccccc3)c2C(=O)OC(C)C)C1` (centres undefined), the manual score was 0.

As to `CCn1c(SCc2ccc(Cl)cc2)nnc1-c1ccccc1`, the manual score was 0.

On to `NS(=O)(=O)c1ccc(CCNC2CC(=O)N(Cc3ccccc3)C2=O)cc1` (centres undefined), for which the manual score was 0.

For the compound `CCOc1ccccc1OCCCCCc1c(C)n[nH]c1C`, the manual score was 0.

As to `Cc1cc(N2C(=O)C(O)=C(C(=O)c3ccc(C)o3)C2c2cccs2)no1` (centres undefined), the manual score was 0.

Turning to `Cc1cc(NC(=O)Nc2ccccc2)n(-c2ccccc2)n1`, the manual score was 1 (active).

Regarding `S=C(Nc1ccccc1)Nc1cc(Cl)ccc1Oc1ccccc1`, the manual score was 0.

On to `C=CCN1C(=O)/C(=C2/Sc3ccccc3N2C)SC1=Nc1c(C)n[nH]c1C`, for which the manual score was 0.

Consider `CCOc1ccc(NC(=O)Nc2cccs2)cc1`, for which the manual score is 1 (active).

With `Cc1ccc(S(=O)(=O)CC(=O)Nc2ccc(S(=O)(=O)Nc3onc(C)c3C)cc2)cc1`, the manual score was -0.5.

For the compound `Cc1cccc(C(=O)NC(=S)NNC(=O)c2ccccc2Cl)c1`, the manual score is 1 (active).

Consider `CCn1nc(C(=O)OCC(=O)N2CCc3ccccc32)c2ccccc2c1=O`, for which the manual score is -1 (active).

For the compound `C=CCn1c(=S)[nH]c2sc3c(c2c1=O)CCC3`, the manual score is 1 (active).

For the compound `COc1cc(/C=C(\C#N)C(=O)Nc2cccnc2)ccc1OC(C)C`, the manual score was 0.

With `COc1ccc(OCC(=O)NNC(=O)C(=O)Nc2ccc(C)cc2)cc1`, the manual score is 1 (active).

Turning to `Cc1ccccc1-c1nc(CN2CCC(C(=O)NCCCN3CC(C)CC(C)C3)CC2)c(C)o1` (centres undefined), the manual score was -1 (active).

Regarding `Cc1nnc(NC(=O)c2ccco2)s1`, the manual score was 0.

Take `CCCCn1c(SC(C)C(N)=O)nc2cc(C(=O)OC)ccc2c1=O` (centres undefined): the manual score was 0.

As to `C=CCN(CC=C)C(=S)NC(=O)/C=C/c1ccc(C)cc1`, the manual score was 1 (active).

Turning to `CSc1nc(N2CCOCC2)c2c(c1C#N)CC(C)(C)OC2`, the manual score was -0.5.

Regarding `S=c1[nH]cnc2scc(-c3ccccc3)c12`, the manual score is 1 (active).

As to `CCOc1ccccc1-c1c2cc(O)c(=O)cc-2oc2cc(O)c(O)cc12`, the manual score is 0.

For `CCCN1CCC(NC(=O)Nc2ccc(F)cc2F)CC1`, the manual score was 0.

On to `COC(=O)c1ccc(NC(=O)C23CC4CC(C2)CC(n2cncn2)(C4)C3)cc1`, for which the manual score is 0.

On to `COC(=O)c1c(NS(=O)(=O)Cc2ccccc2)sc2c1CCCC2`, for which the manual score is 1 (active).

With `CCCCn1c(SCC(N)=O)nc2c(sc3ccccc32)c1=O`, the manual score is 0.

For the compound `Fc1ccc(NC(=S)NN=C2CCCCCC2)cc1`, the manual score was 0.

`CCCn1c(SCc2nc3sc(C)c(C)c3c(=O)[nH]2)nc2ccccc2c1=O`: the manual score is 0.

With `COC(=O)COn1c(SC(C)C)nc2ccccc2c1=O`, the manual score was 0.

Consider `Cc1ccc(-n2[nH]c(C)c(C=Nc3cc(C)ccn3)c2=O)cc1`, for which the manual score was 0.

For the compound `CS(=O)(=O)N(CCc1ccccc1)CC(=O)NCc1ccc2c(c1)OCO2`, the manual score was 0.

For `O=C(Cc1csc(Nc2nc(=S)[nH]c3ccccc23)n1)NCc1cccc(Cl)c1`, the manual score is 1 (active).

Take `COc1ccc(/C=C2\N=C(SC)NC2=O)cc1`: the manual score is 1 (active).

As to `CC(=O)CN1Cc2ccccc2/C1=N\C(=O)Nc1ccccc1`, the manual score was 0.

For the compound `Cc1ccc(/C=N\NC(=O)c2cc([N+](=O)[O-])cc([N+](=O)[O-])c2)o1`, the manual score is 0.

Turning to `COc1ccc2nc(/N=C/c3c(C)[nH]n(-c4ccc(C)cc4C)c3=O)sc2c1`, the manual score was 1 (active).

With `Cc1ccc(C(=O)NNc2nc3ccccc3nc2C(F)(F)F)cc1`, the manual score was 1 (active).

Take `CC(C)(C)c1csc(NC(=O)c2ccc3nccnc3c2)n1`: the manual score is 0.

On to `C/C(=N\NC(=O)COc1ccc(C)cc1C(C)C)c1ccc(-n2ccnc2)cc1`, for which the manual score was -1 (active).

Turning to `C/C(=N/NC(=O)c1ccncc1)c1cc2ccc(O)cc2oc1=O`, the manual score is 0.

For `O=C(NC(=S)Nc1ccc(Oc2ccc(Cl)cc2)cc1)c1ccccc1`, the manual score was 0.

Turning to `Cc1ccc(C)c(NC(=S)N=Nc2c(O)n(C)c3ccc(S(=O)(=O)N4CCOCC4)cc23)c1`, the manual score is 0.

As for `CCOC(=O)c1c(NC(=S)NC)sc2c1CC(C)(C)SC2`, the manual score was 1 (active).

Regarding `CN(C)Cc1cc(C(C)(C)C)c(O)c(C(C)(C)C)c1`, the manual score is -1 (active).

On to `O=S(=O)(Nc1cc(Cl)ccc1N1CCCCC1)c1cccs1`, for which the manual score was -1 (active).

For the compound `CCc1ccc2c(c1)C1(NN=C(c3cccc4ccccc34)S1)C(=O)N2` (centres undefined), the manual score is 0.

As for `CCOC(=O)C1=C(C)OC(N)=C(C#N)C1c1cncc(-c2ccc(F)cc2)c1` (centres undefined), the manual score was -0.5.

`O=C(NC(=S)N1CCCCC1)C12CC3CC(CC(C3)C1)C2`: the manual score was 0.5.

For the compound `O=C(CN1C(=O)c2ccccc2C1=O)Nc1sc2c(c1C(=O)NCC1CCCO1)CCC2` (centres undefined), the manual score is 0.

`O=C(NC(=S)Nc1ccccc1)c1csnn1`: the manual score was 1 (active).

As to `O=C(/C=C/c1ccccc1)NC(NC(=S)Nc1cccc(O)c1)C(Cl)(Cl)Cl` (centres undefined), the manual score was 3.

Consider `CN1CCN(C(=O)Nc2cccc3ccccc23)CC1`, for which the manual score is 0.

`CCOC(=O)CSc1nc(C)c2cc(OC)ccc2n1`: the manual score is 0.

On to `CC1(C)Cc2cccc(OCC(=O)Nc3ccccc3N3CCOCC3)c2O1`, for which the manual score was -0.5.

In the case of `Cn1c(SCC(=O)N2c3ccccc3CCc3ccccc32)nnc1-c1ccc(O)cc1`, the manual score is 0.

Turning to `CCOc1ccc(N2C(=O)c3ccccc3C2O)cc1` (centres undefined), the manual score was 0.

With `O=C(CSc1ccccc1)N(c1ccc(Br)cc1)c1nccs1`, the manual score is 0.

Regarding `C=CCn1c(SCC(=O)Nc2sccc2C(N)=O)nc2ccc(Cl)cc2c1=O`, the manual score is 0.

For `CC(Nc1nc(N2CCCC2)nc2ccccc12)c1ccccc1` (centres undefined), the manual score is -1 (active).

On to `CCCCn1c(NC(=S)Nc2ccccc2)nc2ccccc21`, for which the manual score is 0.

As to `COc1ccc(C(OC(=O)c2cccs2)C(=O)NCC2CCCO2)cc1` (centres undefined), the manual score was 0.

Consider `CNC(=S)SCCOc1ccc(C)cc1`, for which the manual score was 3.

Regarding `CCOC(=O)Cc1csc(NC(=S)NC(=O)c2ccccc2)n1`, the manual score is 1 (active).

As to `CCOc1ccc(NC(=O)Cn2nnc(-c3ccccc3F)n2)cc1`, the manual score was 0.

Regarding `O=C(CSc1nnnn1-c1cccc2c1CCCC2)NC1CCCC1`, the manual score is -0.5.

On to `Cc1cccc(OCC(=O)NC(=S)N2CCCc3ccccc32)c1`, for which the manual score was 0.

Turning to `CCOc1cc(N2CCOCC2)c(OCC)cc1NC(=O)COC(=O)CCc1c[nH]c2ccccc12`, the manual score was 0.

On to `O=C1N=C(c2ccccc2)S/C1=C\c1cccs1`, for which the manual score was 0.

Take `CCOc1cc(C2NN=C(c3ccc(C)cc3)S2)ccc1O` (centres undefined): the manual score was 0.5.

With `O=C(c1csc2c1CCCC2)N1CCN(c2ccc(F)cc2)CC1`, the manual score is -1 (active).

Turning to `Cn1c(=O)c(NCCc2ccccc2)c2c3c(cccc31)C(=O)c1ccccc1-2`, the manual score is 3.

Regarding `O=C(NC(NC(=S)Nc1ccc(Cl)cc1Cl)C(Cl)(Cl)Cl)c1cccc([N+](=O)[O-])c1` (centres undefined), the manual score was 1 (active).

As to `CSc1nc(-c2ccccc2)[nH]c(=S)c1C(C)=O`, the manual score was 1 (active).

Take `O=C1CC(C(=O)Nc2ccc(Br)cc2)C2(CCCC2)O1` (centres undefined): the manual score was 1 (active).

For the compound `CCOc1ccc(C(=O)NC(=S)N(Cc2ccccc2)Cc2ccccc2)cc1`, the manual score is 1 (active).

For the compound `CCn1c(N)c(C(=O)NCc2ccco2)sc1=S`, the manual score was 0.

As for `COc1ccc2nc(N=Nc3ccc(O)c4ccccc34)sc2c1`, the manual score was 0.

As for `CCSc1nnc(NC(=O)C(Cc2ccccc2)n2cccc2)s1` (centres undefined), the manual score is 0.

Take `COc1ccc(NC(=O)Nc2ccccc2C(=O)N2CCCC2)cc1`: the manual score is 1 (active).

Regarding `COC(=O)Nc1nc(C)c(C(=O)N(C)C)s1`, the manual score was 0.

For `Cc1ccc(NC(=O)COC(=O)/C=C/c2ccco2)cc1S(=O)(=O)N(C)C`, the manual score is 1 (active).

Regarding `C/C(=N\NC(=S)Nc1cccc(C)c1)c1cccc(N)c1`, the manual score was 0.

Regarding `COc1ccc(NC(=O)NC(C)c2ccncc2)cc1OC` (centres undefined), the manual score was 0.

Take `Cc1ccc(NC(=O)CSc2nccn2C)cc1S(=O)(=O)N1CCOCC1`: the manual score was 0.

For the compound `O=S(=O)(Nc1ccccc1N1CCCCC1)c1ccc(Cl)s1`, the manual score is 0.

For `CC1(C)Cc2c(sc3[nH]c(=S)n(Cc4ccccc4)c(=O)c23)CO1`, the manual score was 1 (active).

Turning to `O=c1c2ccccc2[nH]c(=S)n1CCCN1CCN(C2CCCCC2)CC1`, the manual score was -1 (active).

For the origin of these results see PubChem BioAssay AID623911 (Vanderbilt High Throughput Screening Facility, 2012).
